Compound activity from PubChem.
TSG101-PTAP inh: blocks PTAP/TSG101 interaction to inhibit HIV-1 budding; Fluorescence polarization, FITC-PTAP peptide / Tsg101 binding; Potency, µM (doses to about 115 µM), usual class: inhibitors; 340,000 tested, under 10 active; AID 493005; active means well fitted inhibition curve with a large enough effect in the main read-out, with a control signal flat, not every such curve was filed as active; inconclusive means small, poorly fitted or top-dose-only effect, or effect the other way, or a change in a side signal; inactive means no such curve, though single readings can be large or run the other way
Target sequence (Q99816 whole entry, looked up): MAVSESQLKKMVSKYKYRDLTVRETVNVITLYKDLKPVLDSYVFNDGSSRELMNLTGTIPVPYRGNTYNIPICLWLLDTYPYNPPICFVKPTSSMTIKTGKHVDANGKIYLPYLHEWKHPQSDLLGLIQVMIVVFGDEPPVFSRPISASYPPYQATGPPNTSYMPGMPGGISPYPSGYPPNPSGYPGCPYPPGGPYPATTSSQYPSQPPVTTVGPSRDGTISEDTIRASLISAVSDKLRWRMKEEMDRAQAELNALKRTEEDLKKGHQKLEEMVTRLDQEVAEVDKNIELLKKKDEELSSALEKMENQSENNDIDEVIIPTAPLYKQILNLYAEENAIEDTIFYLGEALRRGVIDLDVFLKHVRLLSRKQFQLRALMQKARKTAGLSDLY
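Fluorescence anisotropy tracks displacement of a FITC-tagged PTAP peptide (50 nM) from the Tsg101 binding domain (10 uM), following a 20 min room-temperature incubation at pH 7.5.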
ClpP mod: qHTS Assay for Activators of ClpP; purified B. subtilis ClpP, FRET peptide cleavage, 20 min; ATP-dependent Clp protease proteolytic subunit (Bacillus subtilis (strain 168)), P80244; Potency, µM (top dose mostly 57.5 µM); hit rate 1.9% among 340,000; active means well fitted falling curve with a large enough effect; inconclusive means small, poorly fitted or top-dose-only effect; inactive means no such curve, though single readings can be large or run the other way; further: the source files actives as falling curves though it sought activators and does not explain the sign; nearly all actives have a fitted effect of over 65% in size
Target sequence (P80244 whole entry, looked up): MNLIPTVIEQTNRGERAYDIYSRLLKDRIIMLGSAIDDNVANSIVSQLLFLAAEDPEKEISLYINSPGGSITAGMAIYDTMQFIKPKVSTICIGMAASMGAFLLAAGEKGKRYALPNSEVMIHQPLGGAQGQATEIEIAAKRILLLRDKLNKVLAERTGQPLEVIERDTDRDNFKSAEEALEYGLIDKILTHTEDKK
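Buffer: 100 mM Tris/HCl pH8, 100 mM KCl, 0.05% low protease BSA, 2.5% glycerol, 0.01% Tween-20. ClpP 10 microg/mL final; 20 min RT; delta FRET normalized to ADEP and DMSO controls.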
Rango dissoc inh: prevents RanGTP from dissociating the Rango-importin beta complex | Potency, µM (highest dose often 46.1 µM) | Biochemical FRET Rango-importin beta, RanGTP-induced dissociation | hit rate 0.071% among 340,000 | O95149+P62826; calls by dose curve; further: nearly all actives have a fitted effect of over 45% in size
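Recombinant Rango FRET biosensor (EYFP–snurportin 1 IBB–cerulean CFP10) at 0.1 uM premixed with 0.25 uM importin beta in PBS, 1 mM DTT, 0.02% Tween-20, 0.1% BSA. Compound added 5 min; RanGTP-RCC1 (0.6 uM Ran, 2 mM GTP, 0.2 uM RCC1) then triggers release, read at 45 min.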
12-LOX inh: ALOX12 (human) lipoxygenase inhibition. P18054. purified 12hLO, xylenol orange hydroperoxide absorbance. Potency, µM (doses to about 108 µM), actives largely listed as inhibitors. hit rate 1.1% among 580,000. AID 1671190
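Hydroperoxide product was detected by ferrous iron/xylenol orange as the 573 to 405 nm absorbance ratio. Arachidonic acid at 40 uM (final) was turned over for 30 min at room temperature by 150 nM human 12hLO, pH 7.0 Hepes buffer, after 15 min compound preincubation.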
TDP1 block: blocks human tyrosyl-DNA phosphodiesterase 1. recombinant TDP1, AlphaScreen DNA substrate cleavage. Potency, µM (highest dose often 130 µM), hits mostly inhibitors. hit rate 0.28% among 350,000. AID 485290; further: nearly all actives have a fitted effect of over 40% in size
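Recombinant human Tdp1 (E. coli-expressed, 1 nM final) preincubated with compounds 15 min at room temperature, then 5'-biotin/3'-phosphotyrosine-FITC DNA substrate (15 nM final) added for 5 min. AlphaScreen beads (10 ug/ml final) added 10 min; cleavage lowers signal.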
Rango complex inh: Rango-importin beta binding inhibition. Q14974. Rango CFP/YFP FRET sensor + importin beta, 45 min. hit rate 0.031% among 340,000. Potency, µM (highest dose often 92.2 µM); calls by dose curve; further: nearly all actives have a fitted effect of over 15% in size
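Inhibition scored from the CFP 486 nm/YFP 530 nm FRET ratio 45 min after adding 0.125 microM importin beta to 50 nM Rango biosensor preincubated 5 min with compound (room temperature, PBS with DTT, Tween-20, BSA). No-importin wells as positive control.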
Large screens that a line does not name were inactive. Sampled rows, rich in hits. Any-hit rate of the full collection: about 2.4%. Unless noted, the call rests on the fitted dose curve; in most records, active means well fitted curve in the direction sought with a large enough effect; inconclusive means small, poorly fitted or top-dose-only effect, or another doubt; inactive means no such curve, though single readings can be large; an effect the other way counts as inactive or inconclusive.

C=CCNc1oc(-c2ccc(OCC)cc2)nc1C#N	ClpP mod 0.79µM
CC(SC(=S)N1CCOCC1)C(=O)O (stereo unspecified)	none
Cc1cccc(NC(=O)CNC(=O)Cn2ncc(Cl)c(Cl)c2=O)c1C	TDP1 block 14µM (no result: 12-LOX inh)
COCCNC(=O)[C@@H]1C[C@H](Oc2cccnc2)CN1C(=O)COc1ccccc1	none (no result: TSG101-PTAP inh, ClpP mod, Rango dissoc inh, TDP1 block, Rango complex inh)
O=C1c2cccc3cccc(c23)N1Cc1cccc(F)c1	Rango dissoc inh inconclusive, 12-LOX inh inconclusive, TDP1 block 79µM, Rango complex inh inconclusive (no result: ClpP mod)
COc1ccc(-c2cn3c(n2)CO[C@@H](CNC2CCC2)C3)cc1	none (no result: TSG101-PTAP inh, ClpP mod, Rango dissoc inh, TDP1 block, Rango complex inh)
Clc1ccc2[nH]c(-c3ccccc3)cc2c1	ClpP mod 28µM, 12-LOX inh inconclusive
O=C(COc1ccc(S(=O)(=O)N2CCCCC2)cc1)Nc1ccccc1Sc1ccccc1	none (no result: TSG101-PTAP inh, ClpP mod, Rango dissoc inh, TDP1 block, Rango complex inh)
Oc1ccc(/C=N/N(c2ccccc2)c2ccccc2)cc1O	none
Cc1c2cccn2cc[n+]1C	ClpP mod 10µM
C=CCn1c(SCC(=O)NC(=O)NCCC)nnc1C1CCCCC1	ClpP mod 3.2µM
O=C(CSc1nc(=O)n(Cc2ccco2)c2c1CCC2)NC1CCCC1	none (no result: TSG101-PTAP inh, ClpP mod, Rango dissoc inh, TDP1 block, Rango complex inh)
O=C(Nc1cccc(Cl)c1)c1nn(-c2ccccc2)c(=O)c2ccccc12	none (no result: TSG101-PTAP inh, ClpP mod, Rango dissoc inh, TDP1 block, Rango complex inh)
CCOC(=O)N1CCC2(CC1)CC(=O)c1c(ccc3oc(C(=O)O)c(C)c13)O2	ClpP mod 35µM
O=C(COc1coc(CN2CCCCC2)cc1=O)NCc1ccc(Cl)cc1	none (no result: TSG101-PTAP inh, ClpP mod, Rango dissoc inh, TDP1 block, Rango complex inh)
CCC(NC(=O)C1CC1)c1ccc(C)cc1 (stereo unspecified)	12-LOX inh 5µM (no result: TSG101-PTAP inh, ClpP mod, Rango dissoc inh, TDP1 block, Rango complex inh)
COc1ccccc1Nc1ccc2c(O)cc(S(=O)(=O)O)cc2c1	12-LOX inh 10µM (no result: ClpP mod, TDP1 block)
CN(C(=O)CN1CCN(c2cc(-c3ccc(-c4ccccc4)cc3)ncn2)CC1)c1ccccc1	12-LOX inh 44.7µM (no result: TSG101-PTAP inh, Rango dissoc inh, TDP1 block, Rango complex inh)
O=C(NC(=S)Nc1ccccn1)c1ccc(-c2ccccc2)cc1	12-LOX inh 32µM, Rango complex inh inconclusive
Cc1ccc(C(=O)Nc2ccc(CN3CCN(C)CC3)c(C(F)(F)F)c2)cc1C#Cc1cnc2cccnn12	12-LOX inh 0.34µM (no result: TSG101-PTAP inh, ClpP mod, Rango dissoc inh, TDP1 block, Rango complex inh)
Cn1cccc1CN1CCC2(CC1)CN(c1ncccn1)CC2CO (stereo unspecified)	none (no result: TSG101-PTAP inh, ClpP mod, Rango dissoc inh, TDP1 block, Rango complex inh)
Cc1cc(=O)oc2cc(OCC(=O)N3CCc4sccc4C3)ccc12	none (no result: TSG101-PTAP inh, ClpP mod, Rango dissoc inh, TDP1 block, Rango complex inh)
CCCC(=O)NC(=S)Nc1ccc(N2CCN(C(=O)c3cccs3)CC2)cc1	none
Cc1c2ccccc2cc[n+]1C	none (no result: TSG101-PTAP inh, Rango dissoc inh, 12-LOX inh, TDP1 block, Rango complex inh)
Cc1ccc(NC2Sc3ccccc3NC2=O)cc1 (stereo unspecified)	12-LOX inh 7.1µM (no result: ClpP mod)
O=[N+]([O-])c1ccccc1/C=C/C=N/Nc1ccc(S(=O)(=O)Nc2ccccc2)cc1[N+](=O)[O-]	none (no result: TSG101-PTAP inh, ClpP mod, Rango dissoc inh, TDP1 block, Rango complex inh)
O=C(c1cccs1)N1CCC2(CC1)SCC(=O)N2c1ccc(Cl)cc1	none (no result: TSG101-PTAP inh, ClpP mod, Rango dissoc inh, TDP1 block, Rango complex inh)
CCN=C(N/N=C/c1ccc([N+](=O)[O-])cc1)SC	12-LOX inh 32µM
COc1ccc(C2CCCN2Cc2cc(=O)oc3cc(C)c(C)cc23)cc1 (stereo unspecified)	none (no result: TSG101-PTAP inh, ClpP mod, Rango dissoc inh, TDP1 block, Rango complex inh)
Cc1noc2ncnc(Oc3ccccc3)c12	ClpP mod 25.1µM, Rango dissoc inh inconclusive
COc1ccccc1N1CCCc2ncc(C(=O)N(C)Cc3ccccc3)cc21	none (no result: TSG101-PTAP inh, ClpP mod, Rango dissoc inh, TDP1 block, Rango complex inh)
Cc1cc(=O)oc2cc(OCC(=O)NC3CCCC3)ccc12	none (no result: TDP1 block)
Cc1cc(C)cc(NC(=S)NCCc2ccccc2)c1	none (no result: TSG101-PTAP inh, ClpP mod, Rango dissoc inh, TDP1 block, Rango complex inh)
S=C(SSC(=S)N1CCOCC1)N1CCOCC1	12-LOX inh 5µM (no result: TSG101-PTAP inh, Rango dissoc inh, TDP1 block, Rango complex inh)
CN1N=C2c3ccccc3CCCC2C1c1ccc(F)cc1 (stereo unspecified)	12-LOX inh 40µM (no result: ClpP mod)
CC(=O)N(/N=C1\Sc2ccccc2C1=O)c1ccccc1C	Rango dissoc inh 8.2µM, Rango complex inh inconclusive
